Screens (PubChem)
SMN2 splice enh = SMN2 splice variant enhancement; AID 1458; HEK293 SMN2-luciferase splicing reporter, luminescence, 30-36 h; Potency, µM (highest dose often 46.1 µM), actives largely listed as activators; 210,000 tested, 2.8% active; also: nearly all actives have a fitted effect of over 55% in size
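HEK293 cells carry an SMN2 minigene-luciferase reporter in which exon 7 inclusion puts luciferase in frame. Cells were seeded at 2000 cells/well, attached for 10-12 hours, then exposed to compounds for 30-36 hours at 37C before ONE-Glo luminescence.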
Rab9 prom act = activates the Rab9 promoter; Huh7 Rab9 promoter-luciferase reporter, luminescence, 24 h; Potency, µM (titrated, usually from 9.22 µM), hits mostly activators; 320,000 tested, 2.8% active; AID 485297; also: nearly all actives have a fitted effect of over 60% in size
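Cell-based reporter: Huh7 stable for Rab9 promoter-driven luciferase, plated in reduced-serum medium with 10% FBS at 1500 cells/well, compound-treated 24 h at 37 °C, luminescence read after 10 min reagent.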
ELG1 genotoxic = inducers of genotoxicity in HEK293T ELG1-luciferase cells. 330,000 tested, 1.3% active. HEK293T ELG1-luciferase reporter, luminescence, 16 h. Potency, µM (titrated, usually from 46 µM), usual class: activators; also: nearly all actives have a fitted effect of over 60% in size
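ELG1-luciferase HEK293T cells, 2,000/well; compound pinned in; 16 hr, 37 °C, 5% CO2; ONE-Glo, 30 min RT; luminescence on CCD imager.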
NPC1 prom act = activates the NPC1 promoter. Huh7 NPC1 promoter luciferase reporter, 24 h. Potency, µM (highest dose often 9.22 µM), most hits filed as activators. 320,000 tested, 2.4% active; also: nearly all actives have a fitted effect of over 60% in size
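Stably transfected Huh7 (NPC1 promoter→luciferase), 1500 cells/well in Opti-MEM + 10% FBS, 2 h settle, then compound 24 h at 37 °C. Luminescence after 10 min with Amplite reagent.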
FLuc counter = counter-screen for miR-21 project: firefly luciferase inhibitors or activators | P08659 | purified FLuc, Km substrates, luminescence inhibition | Potency, µM (highest dose often 57.5 µM), usual class: inhibitors | 360,000 tested, 6.9% active; also: nearly all actives have a fitted effect of over 55% in size
Target sequence (P08659 whole entry, looked up): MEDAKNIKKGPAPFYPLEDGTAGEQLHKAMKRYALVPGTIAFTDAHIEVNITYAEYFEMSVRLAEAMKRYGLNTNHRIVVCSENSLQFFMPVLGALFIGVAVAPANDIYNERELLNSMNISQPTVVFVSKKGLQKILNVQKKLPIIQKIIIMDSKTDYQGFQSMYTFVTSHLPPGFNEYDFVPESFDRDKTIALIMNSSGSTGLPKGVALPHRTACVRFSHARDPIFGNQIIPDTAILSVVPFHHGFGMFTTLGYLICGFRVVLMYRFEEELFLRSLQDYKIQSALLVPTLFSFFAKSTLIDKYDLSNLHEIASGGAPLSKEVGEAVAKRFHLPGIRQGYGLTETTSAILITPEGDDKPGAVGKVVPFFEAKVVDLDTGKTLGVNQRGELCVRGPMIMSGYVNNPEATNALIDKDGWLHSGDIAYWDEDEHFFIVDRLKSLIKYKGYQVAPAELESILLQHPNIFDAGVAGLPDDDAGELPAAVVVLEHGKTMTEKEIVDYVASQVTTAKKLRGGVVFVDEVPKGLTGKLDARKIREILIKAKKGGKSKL
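Purified P. pyralis luciferase (10nM final) with 10uM D-luciferin and 10uM ATP (Km levels) in 50mM Tris acetate pH 7.5, 10mM Mg acetate, 0.01% Tween-20, 0.05% BSA; qHTS 6-point titration, ~60 µM downward; luminescence read.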
ELG1 DNA repair = ELG1-dependent DNA repair inhibition; 330,000 tested, 2.3% active; Potency, µM (doses to about 46.1 µM), most hits filed as inhibitors; HEK293T ELG1-luciferase reporter, luminescence, 16 h; DNA damage induced by 5-fluorouridine; AID 504467; also: nearly all actives have a fitted effect of over 55% in size
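In this reporter screen, reduction of luminescence relative to DMSO vehicle indicated activity. Compounds and 5-fluorouridine were added together to 2,000 cells per well, incubated for 16 hr at 37 °C, then developed with ONE-Glo.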
Numbers stand for hits; - = inactive; ? = inconclusive; . = no result given. Sampled rows, rich in hits. Any-hit rate of the full collection: about 9.4%. Calls follow the shape of the dose curve; as a rule, active = well fitted curve in the direction sought with a large enough effect; inconclusive = small, poorly fitted or top-dose-only effect, or another doubt; inactive = no such curve, though single readings can be large; an effect the other way counts as inactive or inconclusive.

SMILES	SMN2 splice enh	Rab9 prom act	ELG1 genotoxic	NPC1 prom act	FLuc counter	ELG1 DNA repair
Cc1occc1-c1nnc(SCC(=O)Nc2ccccn2)o1	10µM	?	?	?	-	?
O=C(Nc1nnc(SCc2ccc(Cl)cc2)s1)c1ccco1	-	-	-	-	-	-
N/C(=N\OC(=O)CCc1ccccc1)c1ccccc1Cl	-	-	?	-	24µM	?
CC(=O)c1c(C)[nH]c(C(=O)CN2CCN(S(=O)(=O)c3ccccc3F)CC2)c1C	.	.	-	.	.	11.6µM
Cn1ccs/c1=N\C(=O)Nc1cccc(C(F)(F)F)c1	.	-	-	?	24µM	?
Cc1ccccc1CN1CCc2c(OCC(=O)N3CCCc4ccccc43)cccc2C1=O	-	-	-	-	-	?
Cc1scc(C(=O)N/N=C/c2ccc(OC(C)C)cc2)c1C	?	?	?	-	6.7µM	?
COc1cccc(/C=N/NC(=O)c2cc(-c3cccn3C)n[nH]2)c1O	-	-	-	-	27µM	?
CC(C)(C)c1ccc(OCCC(=O)OCC(=O)NC(=O)NC2CCCC2)cc1	.	-	-	-	?	-
CCOc1cc(/C=C(/C#N)c2ccc(F)cc2)ccc1OCc1ccc(C(=O)O)o1	-	-	-	-	13µM	-
CCOC(=O)c1c(S(=O)(=O)N2CCCC(C(=O)NCc3ccccc3OC)C2)c(C)n(C)c1C (configuration not stated)	.	.	.	.	-	.
CCN(C(=O)Cc1cccs1)c1nnc(-c2cc(OC)c(OC)c(OC)c2)s1	25µM	-	?	-	-	2.9µM
CN(C)S(=O)(=O)c1ccc(C(=O)OCCc2ccccc2)cc1	.	-	-	-	15µM	-
CC(=O)c1ccccc1OCC(=O)Nc1cccc(S(=O)(=O)N2CCCC2)c1	.	-	-	-	17µM	?
COc1ccc(NC(=S)NC(=O)CC(C)C)c(OC)c1	-	-	-	-	13µM	-
Cc1nc(Nc2ccccc2)c2nc(-c3ccccc3)n(CCN3CCOCC3)c2n1	-	.	.	.	.	.
CC1=C(C#N)C(=O)NC(=O)/C1=C/c1ccc(-c2ccc(S(N)(=O)=O)cc2)o1	-	-	-	-	?	-
COc1ccc(Cn2c(SCc3ccc(C(=O)NC(C)C)cc3)nc3cccnc32)cc1	.	.	.	.	-	.
Nc1nc2ccccc2n1/N=C/c1ccc([N+](=O)[O-])s1	-	-	-	-	-	?
CN(CC(=O)Nc1cccc(F)c1)C(=O)c1ccccc1Sc1ccccc1C#N	.	-	-	-	-	16µM
COc1ccccc1C(=O)NNC(=O)c1ccncc1	-	-	-	-	-	?
Cc1ccc(C(=O)C[n+]2ccccc2)cc1	.	-	-	-	-	-
CCOc1cc(/C=N/O)ccc1OCc1ccc(C)cc1	-	-	?	-	?	?
CSCC(=O)Nc1nc(-c2ccc3c(c2)OCCO3)cs1	11.2µM	2.82µM	-	3.16µM	10.7µM	?
COc1ccc(N2CCN(C(=O)c3nn(-c4ccc(C)cc4)c(=O)n(C)c3=O)CC2)cc1	.	.	.	.	-	.
SMILES	SMN2 splice enh	Rab9 prom act	ELG1 genotoxic	NPC1 prom act	FLuc counter	ELG1 DNA repair
COc1ccc(NC(=O)CCOc2ccccc2)cc1	?	4.5µM	?	3.2µM	17µM	?
Cc1cc2cc(CCNC(=O)c3cccs3)c(=O)[nH]c2cc1C	13µM	3.2µM	?	2.8µM	13µM	?
COc1ccc(-c2csc(-n3ncc(-c4ccccn4)c3N)n2)cc1	-	-	-	-	-	-
Cc1nnc(SCC(=O)Nc2nnc(-c3ccccc3)o2)s1	.	-	-	-	19µM	-
Cc1ccc(-c2nnc(Nc3ccc(C(=O)N(C)C)cc3)c3ccccc23)cc1S(=O)(=O)N(C)C	-	.	.	.	?	.
C=CCn1c(SCC(=O)Nc2nccs2)nnc1-c1ccco1	-	-	-	-	-	-
COc1ccc(OC)c(NC(=O)Nc2cc(NC(=O)Nc3cc(OC)ccc3OC)c(C)nc2C)c1	14µM	-	?	-	-	?
COc1cccc(/C=N/NC(=S)NC2CC3CCC2C3)c1OC (configuration not stated)	.	-	-	-	-	?
Cc1nc2cc(NC(=O)c3ccco3)ccc2n1C	.	0.316µM	2.31µM	0.501µM	8.49µM	?
O=C(NCCNC(=O)c1cc(Cl)ccc1Cl)c1ccccn1	.	-	-	-	-	-
CC(=O)c1ccc(OCc2cc(C(=O)N3CCCCCCC3)no2)cc1	.	-	-	-	?	-
Brc1ccc(/C=N/Nc2ncnc3c2cnn3Cc2ccccc2)cc1	-	-	-	-	-	-
Cc1nc(N2CCCCC2)sc1C(=O)c1ccc(SCCO)c([N+](=O)[O-])c1	.	-	-	-	-	18.3µM
Cc1ccccc1Nc1c(-c2ccncc2)nc2ccc(Br)cn12	13µM	-	-	-	-	-
Cc1ccc(/C=N/NC(=O)c2c[nH]c3ccccc23)s1	13µM	0.56µM	-	1.6µM	7.6µM	?
Cc1ccc(-c2nnc(-c3cccc(Br)c3)o2)cc1	12.6µM	?	8.2µM	?	4.78µM	?
CC(C)c1ccc(NC(=O)NN2CCOCC2)cc1	12.6µM	3.55µM	16.4µM	3.16µM	26.9µM	?
Cc1ccc(OCC(=O)NCC(=O)OCc2cc(=O)n3nc(CC(C)C)sc3n2)cc1	.	.	.	.	-	.
Cc1ccc2nc(-c3cccs3)c(Nc3c(C)cccc3C)n2c1	-	.	.	.	-	.
O=C1CC(c2ccccc2)=Nc2ccc(Br)cc2N1	-	-	-	-	-	-
O=C(Nc1cc2nn(-c3ccccc3)nc2cc1Cl)c1ccco1	11µM	3.5µM	9.2µM	4µM	?	?
COc1ccc(Cl)cc1C(=O)O/N=C(\N)c1ccccn1	.	-	?	4µM	?	?
Cc1nc2ccccc2n1S(=O)(=O)c1ccc(Br)cc1	-	-	-	-	-	-
O=C(O/N=C1/CCSc2ccccc21)c1ccccc1	-	-	-	-	0.67µM	-
CC(C)(C)c1csc(NC(=O)C2COc3ccccc3O2)n1 (configuration not stated)	.	?	?	?	15µM	?
CC(/C=C/c1ccc(N(C)C)cc1)=N\N=C(/N)SC1CC(=O)N(c2ccc(C(=O)O)cc2)C1=O (configuration not stated)	?	?	?	-	1.07µM	?
Cc1ccc(C(=O)CC(=O)COc2ccc(Cl)cc2C)cc1	-	-	-	-	-	-
Cc1cccc(Nc2nc(-c3ccccn3)cs2)n1	3.2µM	0.63µM	0.82µM	1.3µM	1.7µM	?
COc1ccc(C(=O)NCc2ccc3c(c2)CCN3C(=O)c2ccncc2)cc1	.	.	.	.	-	.
